In PubChem BioAssay AID1347076 (National Center for Advancing Translational Sciences (NCATS), 2019):
Screen size: about 400,000 compounds; about 13,000 (3.2%) were called active. Roughly 18% stayed inconclusive and do not appear here. Calls follow the shape of the dose curve; as a rule, active = well fitted cell-killing curve with a large enough effect; inconclusive = small, poorly fitted or top-dose-only effect, or effect the other way; inactive = flat fitted curve, though single readings scatter. Shown is part of a subset that was picked to be rich in actives. A call without a number means that no potency is given here.

experiment: qHTS assay for MDR1-selective chemotherapeutics: Primary screen using the drug-selected MDR subline cells KB-V1; conditions: KB-V1 MDR cells viability, CellTiter-Glo, 72 h; series mostly up to 46.1 µM; also: nearly all actives have a fitted effect of over 60% in size
Description: A prime difficulty in effectively treating cancer is the development of cellular resistance to multiple structurally unrelated anticancer drugs, a phenomenon known as multidrug resistance (MDR). […] Numerous strategies to overcome P-gp-mediated MDR have been explored, including the design of drugs that evade recognition and efflux, and development of inhibitors to block efflux and restore drug accumulation. […] An alternative approach is to exploit resistance by identifying drugs that target MDR cells over the non-resistant parental cells from which they were selected. […] The development of MDR1-selective agents represents a new strategy for resolving multidrug resistance, as it remains a long-standing clinical challenge for cancer chemotherapy.
Our goal is to identify compounds that selectively kill P-gp-expressing MDR cells. We will identify MDR1-selective compounds by comparing toxicity of compounds in the screening library against parental, drug-naive (KB-3-1) adenocarcinoma cells as well as their drug-selected MDR sub-line (KB-V1). The differential toxicity of compounds against these two cell lines will be used to identify MDR1-selective compounds, whose cytotoxicity is potentiated, rather than diminished, by P-gp expression. This assay will be utilized to conduct a quantitative high-throughput screen (qHTS) in collaboration with the NIH Chemical Genomics Center to identify selective agents, and probe hits arising from the screen will be validated using secondary assays and characterized through a well-established follow-up research program. This screen was run against the entire NCGC library collection of about 400,000 compounds.
NIH Molecular Libraries Probe Production Network [MLPCN]
NIH Chemical Genomics Center [NCGC]
PI: Michael Gottesman, National Cancer Institute, NIH
Briefly, 5 microL of media containing either KB-V1 cells (columns 1-2, 4-48) are dispensed into Greiner white, treated solid-bottom 1536-well assay plates (media-only control is added to column 3). Compounds are then transferred via Kalypsys pin tool equipped with 1536-pin array (10 nL slotted pins, V&P Scientific, San Diego, CA). Following addition of compound, the plates are incubated at 37 degrees C for 72 hours. CellTiter-Glo (2.5 µL/well) is then added, and the plates are read in a ViewLux reader (Perkin-Elmer, clear luminescence filter, 1 second exposure, 1x binning) following a 10 minute incubation. All cells are dispensed in DMEM phenol-red free media containing 10% FBS.
Library plates were screened starting from the lowest and proceeding to the highest concentration. Vehicle-only plates, with DMSO being pin-transferred to columns 5-48, will be inserted uniformly at the beginning and the end of each library in order to monitor and record any shifts in the background, which can be affected by reagent dispensers or loss in enzyme activity over time. Screening data will be corrected, normalized, and concentration-effect relationships will be derived by using publicly-available NCGC, NCATS curve fitting algorithms (http://ncgc.nih.gov/pub/openhts).
Potency is read from the fitted curve at half-maximal effect.

| Compound | Potency |
| --- | --- |
| COC(=O)C1=C(c2ccccc2)C[C@@H]2CC[C@H]1N2C(=O)NCc1ccco1 | inactive |
| COC(=O)C1=C(c2ccc(F)cc2OCc2ccccc2)C[C@@H]2CC[C@H]1N2C(=O)NCc1ccc(Cl)cc1 | inactive |
| COC(=O)CN(CCCl)P1(=O)OCCCN1CCCl (stereo unspecified) | inactive |
| CC1CCCN1CCC(C(N)=O)(c1ccccc1)c1ccccc1 (stereo unspecified) | inactive |
| CC(=O)C1(O)CCC2C3CCC4=C(Cl)C(=O)CCC4(C)C3CCC21C (stereo unspecified) | inactive |
| O=C1NCN(c2ccccc2)C12CCN(C(c1cccs1)c1nnnn1C1CCCCC1)CC2 (stereo unspecified) | inactive |
| CCOC(=O)CC(SP1(=S)OCC2(CCCCO2)C(C2CCCCO2)O1)C(=O)OCC (stereo unspecified) | inactive |
| CCC(=NCc1ccco1)c1c(O)n(Cc2ccccc2)c(=O)[nH]c1=O | 3.66 µM (active) |
| C/C(=N/O)c1ccc2ccc3ccccc3c2c1 | 3.26 µM (active) |
| CC1CCC(N(C)C2CCN(C)CC2)CC1 (stereo unspecified) | inactive |
| CC(=O)NC(=O)NC(C)Cc1ccccc1 (stereo unspecified) | inactive |
| O=C(O)c1cc[c]([Sb](=[O])([OH])[OH])cc1[N+](=O)[O-] | inactive |
| CCCCn1c(=O)c(C(=O)Nc2ccccc2Cl)c(O)c2ccccc21 | inactive |
| CC(C)(C)c1ccc(CN2C(=O)CN=C(c3ccccc3)c3ccccc32)cc1 | 16.4 µM (active) |
| COC(=O)C1=C(c2ccc(F)cc2OCc2ccccc2)C[C@@H]2CC[C@H]1N2C(=O)NCc1ccc(C(C)(C)C)cc1 | inactive |
| CC1(C)Cc2c(C#N)c(N3CCNCC3)nc(-c3ccco3)c2CS1 | inactive |
| CC1CNCCN1c1ccc(Cl)cc1 (stereo unspecified) | inactive |
| CC(c1ccccc1)(c1ccccc1)c1ccncc1 | inactive |
| CCCCC(=O)N/N=C/c1c(O)n(CCC2=CCCCC2)c(=O)[nH]c1=O | inactive |
| COC(=O)C1=C(c2ccc(-c3ccccc3)c(F)c2)C[C@@H]2CC[C@H]1N2C(=O)NCc1ccc(F)cc1 | 20.6 µM (active) |
| CC(=NCC1CCCO1)c1c(O)n(-c2ccccc2)c(=O)[nH]c1=O (stereo unspecified) | inactive |
| COC(=O)N1C(c2ccccc2)C1c1ccccc1 (stereo unspecified) | inactive |
| Cc1cc(C)c2c(c1)NP(=S)(c1ccccc1)N2 (stereo unspecified) | inactive |
| CC/C(=N\NC(=O)c1ccccc1O)c1c(O)n(Cc2ccccc2)c(=O)[nH]c1=O | inactive |
| COC(=O)[C@@H]1C(OC(=O)c2ccccc2)CC2CCC1N2C (stereo partly specified) | inactive |
| CC(Cc1ccccc1)NCCC(c1ccccc1)c1ccccc1 (stereo unspecified) | 14.6 µM (active) |

| Compound | Potency |
| --- | --- |
| C[C@]12CCC3C(CC[C@H]4C[C@@H](O)CC[C@]34C)C1CC[C@@H]2O (stereo partly specified) | inactive |
| Fc1ccc(C2N3CCCN23)cc1 (stereo unspecified) | inactive |
| CC(C)CN1Cc2cc(N3CCCCC3)ccc2-n2nncc2C1 | inactive |
| Cn1cc(C(=O)OCC(=O)N2CCCC2)c2ccccc21 | 23.1 µM (active) |
| Cc1ccccc1NC(=O)COC(=O)c1cc(C)n(C2CC2)c1C | 13 µM (active) |
| CC(C)c1ccc(OCC(=O)N2CCCN(C)CC2)cc1 | inactive |
| COc1cc(C(c2c(O)c3ccccc3oc2=O)c2c(C)n(C)n(-c3ccccc3)c2=O)ccc1O (stereo unspecified) | inactive |
| COC(=O)C1=C(c2cc3ccccc3s2)C[C@@H]2CC[C@H]1N2C(=O)NCCO | inactive |
| COC(=O)C1=C(c2ccccc2OCc2ccccc2)C[C@@H]2CC[C@H]1N2C(=O)NCc1ccc(OC)cc1 | inactive |
| CCC(=NCCCO)c1c(O)n(-c2ccc(OC)cc2)c(=O)[nH]c1=O | inactive |
| C=C(C)C1(CCCC)C(=O)NC(=S)NC1=O | inactive |
| CCN1C(=O)NC(=O)C2(CCCC2)C1=O | inactive |
| O=C(NC1CCCCC1)N1Cc2cc(N3CCCCC3)ccc2-n2nncc2C1 | inactive |
| O=C(COC(=O)c1ccccc1)Nc1ccc(Cl)cc1C(=O)c1ccccc1 | inactive |
| O=C(CCN1CCCCC1)NCC(=O)Nc1ccc(Br)cc1C(=O)c1ccccc1 | 18.4 µM (active) |
| Nc1ccc(Cc2ccc(N)c(Cl)c2)cc1Cl | inactive |
| C[N+]1(C)CCOC(O)(c2ccc(-c3ccc(C4(O)C[N+](C)(C)CCO4)cc3)cc2)C1 (stereo unspecified) | inactive |
| C/C(CCc1c[nH]c2ccccc12)=N\O | inactive |
| Cc1cccc(OP(=O)(Oc2cccc(C)c2)OC(c2ccccc2)C(F)(F)F)c1 (stereo unspecified) | inactive |
| O=C(O)/C=C/c1ccc2c(c1)OCO2 | inactive |
| O=C(CN1CCCCC1)Nc1ccc(Br)cc1C(=O)c1ccccc1Cl | inactive |
| O=C1NC(=O)C(CCc2ccccn2)(Cc2cccc(Cl)c2Cl)C(=O)N1c1ccc(Br)cc1 (stereo unspecified) | 7.31 µM (active) |
| COC(=O)C1=C(c2ccc(F)cc2OCc2ccccc2)C[C@@H]2CC[C@H]1N2C(=O)NCc1ccc2[nH]ccc2c1 | inactive |
| Cn1c(O)c(C(=Nc2ccc(F)cc2)c2ccccc2)c(=O)n(C)c1=O | inactive |
| CCCCCCCCCCCCn1ccc(=N)cc1 | 8.2 µM (active) |
